The values below come from PubChem BioAssay (Tox21).

The nature of assay [1]: qHTS assay to identify aromatase inhibitors - cell viability counter screen (AID 743084).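 Also: cells stimulated with testosterone during compound exposure; nearly all actives have a fitted effect of over 55% in size.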 Also: potency is read from the fitted curve at half-maximal effect. In general terms: Quantitative high-throughput screening tests each substance at several concentrations.
For assay [2], the target named is Aryl hydrocarbon receptor (Homo sapiens) (UniProt P35869). Put plainly: qHTS assay to identify small molecule that activate the aryl hydrocarbon receptor (AhR) signaling pathway (AID 743085). Also: nearly all actives have a fitted effect of over 15% in size. Also: potency is read from the fitted curve at half-maximal effect.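 As to activation: HG2L7.5c1 human HepG2 liver cells with stably integrated DRE-driven firefly reporter; series mostly up to about 70 µM.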 In a few lines:
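Steps: seed HepG2-AhR-luc cells; allow 5 h at 37C; pin-transfer test compound or vehicle; incubate 24 h at 37C; add viability dye (30 min, 37C) and read fluorescence; add luciferase substrate (30 min, RT) and read luminescence.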

A short description of assay [3]: qHTS assay to identify small molecule that activate the aryl hydrocarbon receptor (AhR) signaling pathway - cell viability counter screen (AID 743086). Also: nearly all actives have a fitted effect of over 45% in size. Also: potency is read from the fitted curve at half-maximal effect. In a few lines: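 HepG2-AhR-luc (HG2L7.5c1) cells, 4000/well, treated 24 h at 37 C with compound; viability measured as CellTiter-Fluor fluorescence after 30 min in the same wells as the luciferase read.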
In assay [4] the target is Peroxisome proliferator-activated receptor gamma (Homo sapiens) (UniProt P37231). The experiment in a line: qHTS assay to identify small molecule agonists of the peroxisome proliferator-activated receptor gamma (PPARg) signaling pathway (AID 743094; active = well fitted activation curve with a large enough effect in the signal ratio in the repeat runs, not every such curve was filed as active; the % refers to the signal ratio; also: potency is read from the fitted curve at half-maximal effect). In a few lines: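 Agonism was assessed in a beta-lactamase reporter system, HEK293H cells with a stably integrated UAS-bla construct under PPARg control; the 17 h treatment at 37C preceded a 1 h room-temperature FRET substrate read.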

A short description of assay [5]: qHTS assay to identify small molecule antagonists of the peroxisome proliferator-activated receptor gamma (PPARg) signaling pathway - cell viability counter screen (AID 743194). Also: nearly all actives have a fitted effect of over 55% in size. Also: potency is read from the fitted curve at half-maximal effect. In a few lines: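 Cytotoxicity counter screen in PPARg-bla HEK293H cells, same wells as reporter assay. Compounds plus 50 nM rosiglitazone (final) for 17 h at 37 C, then viability read by CellTiter-Glo luminescence.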

Assay [6] can be described thus: qHTS assay for small molecule activators of the heat shock response signaling pathway - cell viability counter screen (AID 743209). Also: nearly all actives have a fitted effect of over 50% in size. Also: potency is read from the fitted curve at half-maximal effect. In a few lines: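 Compounds dissolved in DMSO were added to overnight-plated HSE-bla HeLa cells and left 5 h at 37 C. Cell viability was quantified by luminescence using CellTiter-Glo.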
Assay [7] can be described thus: qHTS assay for small molecule activators of the heat shock response signaling pathway (AID 743210; active = well fitted activation curve with a large enough effect in the signal ratio in the repeat runs, with a control signal flat, not every such curve was filed as active; the % refers to the signal ratio;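 also: HeLa cells with beta-lactamase reporter driven by heat shock elements; series mostly up to about 63 µM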). The method, boiled down:
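Following overnight attachment, HSE-bla HeLa cells received test compounds for 5 h at 37 C; beta-lactamase activity was then detected via FRET substrate fluorescence.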

A short description of assay [8]: qHTS assay to identify small molecule agonists of the peroxisome proliferator-activated receptor delta (PPARd) signaling pathway - cell viability counter screen (AID 743211). Also: nearly all actives have a fitted effect of over 55% in size. Also: potency is read from the fitted curve at half-maximal effect. In a few lines:
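Viability of GeneBLAzer PPARd UAS-bla HEK293H cells was assessed after 17 h compound incubation at 37C, using CellTiter-Glo reagent added after the reporter read and luminescence recorded 30 min later.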

For assay [9], the target named is Peroxisome proliferator-activated receptor delta (Homo sapiens) (UniProt Q03181). The experiment in a line: qHTS assay to identify small molecule agonists of the peroxisome proliferator-activated receptor delta (PPARd) signaling pathway (AID 743212; calls by dose curve; also: potency is read from the fitted curve at half-maximal effect). The method, boiled down:
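Tox21 library screened in GeneBLAzer PPARd UAS-bla HEK293H cells. After compound treatment at 37 C, a FRET-based beta-lactamase substrate was applied for 2 h and fluorescence recorded.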

Assay [10] in a line: qHTS assay to identify small molecule antagonists of the peroxisome proliferator-activated receptor delta (PPARd) signaling pathway - cell viability counter screen (AID 743213). Also: nearly all actives have a fitted effect of over 50% in size. Also: potency is read from the fitted curve at half-maximal effect. The method, boiled down:
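Same-well viability: cells pre-incubated 5 h, dosed with compound plus 300 nM L165041, kept 17 h at 37 C, FRET substrate 2 h RT, then CellTiter-Glo 30 min RT and luminescence.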

The target of assay [11] is Peroxisome proliferator-activated receptor delta (Homo sapiens) (UniProt Q03181). The experiment in a line: qHTS assay to identify small molecule antagonists of the peroxisome proliferator-activated receptor delta (PPARd) signaling pathway (AID 743215; active = well fitted inhibition curve with a large enough effect in the signal ratio in the repeat runs, not every such curve was filed as active; the % refers to the signal ratio;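 also: cells stimulated with agonist L165041 at 300 nM final during compound exposure; series mostly up to about 62 µM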). In a few lines: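 Here, a reporter line (HEK293H, beta-lactamase under a UAS) measures PPARd signaling. Compounds are tested against agonist L165041 at 300 nM final concentration over 17 h at 37 C, with fluorescence read after substrate.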

In assay [12] the target is Bile acid receptor (Homo sapiens) (UniProt Q96RI1). The experiment in a line: qHTS assay to identify small molecule antagonists of the farnesoid-X-receptor (FXR) signaling pathway (AID 743217; active = well fitted inhibition curve with a large enough effect in the signal ratio in the repeat runs, not every such curve was filed as active; the % refers to the signal ratio). In a few lines: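 Test compounds are pin-transferred onto FXR-bla HEK 293T cells, then chenodeoxycholic acid is added at 50 uM final. After 16 h at 37 °C, LiveBLAzer B/G substrate is applied for 2 h at room temperature and fluorescence read.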

Assay [13] in a line: qHTS assay to identify small molecule agonists of the farnesoid-X-receptor (FXR) signaling pathway - cell viability counter screen (AID 743218). Also: nearly all actives have a fitted effect of over 45% in size. Also: potency is read from the fitted curve at half-maximal effect. The method, boiled down:
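Quantitative HTS counter screen measuring ATP-based viability via CellTiter-Glo luminescence in HEK 293T cells carrying a UAS-driven beta-lactamase reporter, after 16 h compound exposure at 37 C.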

In assay [14] the target is Bile acid receptor (Homo sapiens) (UniProt Q96RI1). The experiment in a line: qHTS assay to identify small molecule agonists of the farnesoid-X-receptor (FXR) signaling pathway (AID 743220; active = well fitted activation curve with a large enough effect in the signal ratio in the repeat runs, not every such curve was filed as active; the % refers to the signal ratio). In a few lines:
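FXR-UAS-bla HEK 293T cells carrying a UAS-driven beta-lactamase reporter were plated for 5 h at 37C/5% CO2, then exposed to DMSO-dissolved Tox21 10K compounds for 16 h at 37C. A LiveBLAzer B/G FRET substrate was loaded for 2 h at room temperature before fluorescence reading.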

Assay [15] is described as follows: qHTS assay to identify small molecule antagonists of the farnesoid-X-receptor (FXR) signaling pathway - cell viability counter screen (AID 743221; active = well fitted cell-killing curve with a large enough effect in the repeat runs, not every such curve was filed as active; also: nearly all actives have a fitted effect of over 50% in size; also: potency is read from the fitted curve at half-maximal effect). In a few lines:
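Quantitative HTS of the Tox21 10K library run in parallel with the beta-lactamase reporter read. HEK 293T cells carrying a UAS-driven bla reporter got compound and 50 uM CDCA (final) for 16 h; ATP-based luminescence followed.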

Assay [16] is described as follows: qHTS assay for small molecule agonists of the antioxidant response element (ARE) signaling pathway (AID 743202; active = well fitted activation curve with a large enough effect in the signal ratio in the repeat runs, not every such curve was filed as active; the % refers to the signal ratio; also: potency is read from the fitted curve at half-maximal effect). The method, boiled down: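 HepG2 ARE-bla cells; 16 h treatment at 37 C; FRET-based beta-lactamase fluorescence read after 2 h substrate incubation at room temperature.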
Assay [17] is described as follows: qHTS assay for small molecule agonists of the antioxidant response element (ARE) signaling pathway - cell viability counter screen (AID 743203; calls by dose curve; also: nearly all actives have a fitted effect of over 55% in size; also: potency is read from the fitted curve at half-maximal effect). The method, boiled down: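 ATP content via CellTiter-Glo luminescence served as the viability measure. Cells: ARE-bla HepG2, 2,000 per well. Exposure: 16 hrs, 37C/5% CO2.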
In assay [18] the target is Vitamin D3 receptor (Homo sapiens) (UniProt P11473). The experiment in a line: qHTS assay to identify small molecule agonists of the vitamin D receptor (VDR) signaling pathway (AID 743222; calls by dose curve; also: potency is read from the fitted curve at half-maximal effect). In a few lines:
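Tox21 cell reporter format: VDR-bla line, 16 h compound exposure in 5% CO2 at 37C, then fluorescence intensity after 2 h with LiveBLAzer B/G FRET substrate.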

Assay [19] concerns the target Peroxisome proliferator-activated receptor gamma (Homo sapiens) (UniProt P37231). Put plainly: qHTS assay to identify small molecule antagonists of the peroxisome proliferator-activated receptor gamma (PPARg) signaling pathway (AID 743191; calls by dose curve; also: nearly all actives have a fitted effect of over 30% in size; also: potency is read from the fitted curve at half-maximal effect). In a few lines: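 GeneBLAzer PPARg UAS-bla HEK293H cells, 5 h post-plating, exposed to compounds 17 h at 37C. LiveBLAzer B/G FRET substrate added for 1 h at room temperature; beta-lactamase reporter read by fluorescence intensity.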

Assay [20] has as its target Vitamin D3 receptor (Homo sapiens) (UniProt P11473). Put plainly: qHTS assay to identify small molecule antagonists of the vitamin D receptor (VDR) signaling pathway (AID 743223; active = well fitted inhibition curve with a large enough effect in the signal ratio in the repeat runs, not every such curve was filed as active; the % refers to the signal ratio). In a few lines:
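Fluorescence from LiveBLAzer B/G FRET substrate, read after 2 h at room temperature, reflects beta-lactamase reporter activity in VDR-bla cells treated 16 h at 37C with compounds and agonist 1alpha,25-dihydroxyvitamin D3 (3 nM final).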

Where “and” joins values, the source holds several entries; their conditions need not be identical. Identical values can stand only once. Records with an inconclusive call do not appear. The source holds several records for some structures; these can differ, active in one and inactive in another. Calls of active or inactive are those of the source. Unless noted, calls follow the shape of the dose curve; as a rule, active = well fitted curve in the direction sought with a large enough effect in the repeat runs; inconclusive = weak or mixed curves; inactive = no such curve, though single readings can be large; an effect the other way counts as inactive or inconclusive.

Chain of Bile acid receptor (Homo sapiens) (Q96RI1 whole entry, looked up): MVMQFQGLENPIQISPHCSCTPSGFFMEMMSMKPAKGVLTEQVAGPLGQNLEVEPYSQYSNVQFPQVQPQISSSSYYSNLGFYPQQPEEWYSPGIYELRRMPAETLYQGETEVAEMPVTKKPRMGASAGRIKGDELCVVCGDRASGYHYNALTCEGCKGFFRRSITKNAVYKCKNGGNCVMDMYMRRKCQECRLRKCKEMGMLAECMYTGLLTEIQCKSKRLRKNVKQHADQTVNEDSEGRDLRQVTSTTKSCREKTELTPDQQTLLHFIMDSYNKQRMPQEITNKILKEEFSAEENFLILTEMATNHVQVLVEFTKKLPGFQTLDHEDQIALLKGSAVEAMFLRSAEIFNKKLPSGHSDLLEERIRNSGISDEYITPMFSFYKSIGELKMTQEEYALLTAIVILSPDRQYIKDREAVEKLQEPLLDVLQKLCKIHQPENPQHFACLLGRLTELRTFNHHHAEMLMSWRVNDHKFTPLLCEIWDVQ
Chain of Peroxisome proliferator-activated receptor delta (Homo sapiens) (Q03181 whole entry, looked up): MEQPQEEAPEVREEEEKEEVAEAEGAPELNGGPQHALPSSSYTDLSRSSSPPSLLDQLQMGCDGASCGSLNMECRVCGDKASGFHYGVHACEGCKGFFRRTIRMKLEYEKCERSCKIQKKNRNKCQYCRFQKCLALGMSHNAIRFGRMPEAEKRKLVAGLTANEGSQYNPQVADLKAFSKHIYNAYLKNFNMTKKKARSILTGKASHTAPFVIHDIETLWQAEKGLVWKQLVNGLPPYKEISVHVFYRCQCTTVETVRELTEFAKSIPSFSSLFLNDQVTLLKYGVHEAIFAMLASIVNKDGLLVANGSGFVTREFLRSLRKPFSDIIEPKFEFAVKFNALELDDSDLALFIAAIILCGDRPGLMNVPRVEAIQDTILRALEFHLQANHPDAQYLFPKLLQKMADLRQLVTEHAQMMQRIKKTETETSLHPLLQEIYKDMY
Chain of Peroxisome proliferator-activated receptor gamma (Homo sapiens) (P37231 whole entry, looked up): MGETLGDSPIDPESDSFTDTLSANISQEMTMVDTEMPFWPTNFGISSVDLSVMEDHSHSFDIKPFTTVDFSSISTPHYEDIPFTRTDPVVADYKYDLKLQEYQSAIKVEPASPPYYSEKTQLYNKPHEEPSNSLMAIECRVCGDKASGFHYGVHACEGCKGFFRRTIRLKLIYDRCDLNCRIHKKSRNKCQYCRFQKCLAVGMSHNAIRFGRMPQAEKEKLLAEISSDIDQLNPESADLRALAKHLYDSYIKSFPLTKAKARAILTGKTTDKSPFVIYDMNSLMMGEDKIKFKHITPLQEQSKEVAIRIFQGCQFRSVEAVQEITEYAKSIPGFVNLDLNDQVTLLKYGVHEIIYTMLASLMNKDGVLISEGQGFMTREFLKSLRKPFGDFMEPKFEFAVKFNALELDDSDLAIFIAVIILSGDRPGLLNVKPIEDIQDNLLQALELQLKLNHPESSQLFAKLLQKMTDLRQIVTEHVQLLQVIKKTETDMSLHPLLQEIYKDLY
Chain of Aryl hydrocarbon receptor (Homo sapiens) (P35869 whole entry, looked up): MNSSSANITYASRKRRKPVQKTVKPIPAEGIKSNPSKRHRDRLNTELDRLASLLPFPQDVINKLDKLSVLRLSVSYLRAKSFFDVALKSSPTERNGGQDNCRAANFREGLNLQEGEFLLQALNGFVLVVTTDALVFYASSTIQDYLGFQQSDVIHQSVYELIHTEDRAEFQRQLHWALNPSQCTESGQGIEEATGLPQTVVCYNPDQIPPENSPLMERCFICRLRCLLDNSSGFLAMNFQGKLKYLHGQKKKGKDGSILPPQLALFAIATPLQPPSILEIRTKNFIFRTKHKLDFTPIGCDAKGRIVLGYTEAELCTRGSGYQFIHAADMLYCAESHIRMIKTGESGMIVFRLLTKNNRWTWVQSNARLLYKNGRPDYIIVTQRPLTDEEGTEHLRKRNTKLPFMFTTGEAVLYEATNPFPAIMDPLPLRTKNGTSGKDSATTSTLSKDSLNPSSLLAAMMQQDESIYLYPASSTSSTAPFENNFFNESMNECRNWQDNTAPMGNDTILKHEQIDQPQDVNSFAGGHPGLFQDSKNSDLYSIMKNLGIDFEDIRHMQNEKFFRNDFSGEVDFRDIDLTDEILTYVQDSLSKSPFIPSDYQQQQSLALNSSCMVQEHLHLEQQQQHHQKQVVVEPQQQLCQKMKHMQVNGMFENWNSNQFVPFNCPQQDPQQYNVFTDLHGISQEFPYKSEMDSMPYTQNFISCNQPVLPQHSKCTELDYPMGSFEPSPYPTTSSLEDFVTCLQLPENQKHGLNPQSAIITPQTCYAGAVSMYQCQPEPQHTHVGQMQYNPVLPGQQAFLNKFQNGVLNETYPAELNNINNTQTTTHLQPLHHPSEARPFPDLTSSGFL
Chain of Vitamin D3 receptor (Homo sapiens) (P11473 whole entry, looked up): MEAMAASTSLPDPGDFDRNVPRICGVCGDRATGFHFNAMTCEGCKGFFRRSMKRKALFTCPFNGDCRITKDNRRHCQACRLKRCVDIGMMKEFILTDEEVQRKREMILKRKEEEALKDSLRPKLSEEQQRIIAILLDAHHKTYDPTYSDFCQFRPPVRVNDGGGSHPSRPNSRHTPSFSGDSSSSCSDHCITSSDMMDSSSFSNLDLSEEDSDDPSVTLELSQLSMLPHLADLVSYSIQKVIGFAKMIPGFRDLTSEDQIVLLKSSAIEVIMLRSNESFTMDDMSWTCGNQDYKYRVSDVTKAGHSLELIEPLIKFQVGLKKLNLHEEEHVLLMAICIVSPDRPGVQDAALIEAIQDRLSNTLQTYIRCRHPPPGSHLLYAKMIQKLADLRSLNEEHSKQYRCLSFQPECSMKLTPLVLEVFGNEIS

For the compound `Nc1c(N=Nc2ccc(-c3ccc(N=Nc4cc(S(=O)(=O)O)c5ccccc5c4N)cc3)cc2)cc(S(=O)(=O)O)c2ccccc12`, the Potency is 13.3 µM (active) and 4.32 µM (active) in assay [1]; 23.7 µM (active) and 24.3 µM (active) in assay [2]; 21.1 µM (active) and 9.68 µM (active) in assay [3]. In addition, the Potency result in [4], in assay [5], in [6], in assay [8], in assay [9] and in assay [10] was “inactive” throughout. Also, the Potency result in assay [11], in assay [12], in [13] and in [15] was “inactive” each time. For the same compound, the result in assay [7] and in assay [14] was inactive.
With `COc1ccc(CN(CCN(C)C)c2ccccn2)cc1`, the Potency result in assay [1], in assay [2], in assay [3], in [5], in assay [16] and in [17] was “inactive” each time. The Potency entry in assay [6], in assay [8], in [9], in assay [10], in assay [13] and in assay [15] was “inactive” throughout. For the same compound, the result in assay [7] was inactive.
For the compound `Cc1cc(=O)oc2cc(O)ccc12`, the Potency result in [1], in [2], in assay [3], in assay [5], in [17] and in [6] was “inactive” each time. In addition, the Potency result in assay [8], in assay [10], in [13] and in assay [15] was “inactive” throughout. Besides, the Potency in assay [4] is 49 µM (active); in [9], 43.6 µM (active) and 26.6 µM (active); in [18] it was 21.1 µM (active).
Regarding `CCCCCCCCCCCCCCCC[N+](C)(C)Cc1ccccc1`, the Potency in [1] was 26.6 µM (active) and 49.4 µM (active); in assay [3], 29.8 µM (active); in [5], 25.3 µM (active) and 17.7 µM (active) and 33.5 µM (active); in assay [17] it was 63.1 µM (active) and 49.4 µM (active) and 29.8 µM (active); in assay [6] it was 50.5 µM (active) and 44.4 µM (active) and 23.7 µM (active); in assay [8] it was 31.9 µM (active) and 8.86 µM (active) and 18.8 µM (active). Further, the Potency is 22.6 µM (active) and 9.94 µM (active) and 13.3 µM (active) in assay [10]; 25.3 µM (active) and 22.3 µM (active) and 13.3 µM (active) in assay [13]; 63.6 µM (active) and 25 µM (active) and 16.8 µM (active) in assay [15]. The Potency entry in assay [2], in [4], in assay [11] and in [18] was “inactive” each time. Besides, the outcome in assay [14] was inactive.
For `CC(O)(P(=O)(O)O)P(=O)(O)O`, the Potency result in assay [1], in [3], in assay [4], in assay [19], in assay [5] and in assay [16] was “inactive” in each case. For the same compound, the Potency result in assay [17], in [6], in assay [8], in [10], in assay [13] and in assay [15] was “inactive” in each case. Moreover, the Potency entry in assay [2] is “inactive and 15.4 µM (active)”.
In the case of `C=C1CC[C@H](O)C/C1=C\C=C1/CCC[C@]2(C)[C@@H]([C@H](C)CCCC(C)C)CC[C@@H]12`, the Potency result in assay [1], in assay [2] and in assay [3] was “inactive” throughout. The Potency in [19] was 54.4 µM (active); in [5], 61.1 µM (active); in assay [16], 21.5 µM (active); in assay [6], 48.5 µM (active); in assay [10] it was 43.2 µM (active); in assay [13] it was 48.5 µM (active). Moreover, the Potency in [15] was 48.5 µM (active). Also, the compound was classed as inactive in [14].
As to `Cc1c(C(=O)O)c(O)cc2c1C(=O)c1c(O)c([C@@H]3O[C@H](CO)[C@@H](O)[C@H](O)[C@H]3O)c(O)c(O)c1C2=O`, the Potency is 29.8 µM (active) and 13.3 µM (active) and 24.3 µM (active) in assay [1]; 26.6 µM (active) and 21.7 µM (active) in [3]. Also, the Potency result in assay [2], in assay [4], in assay [19], in assay [5], in assay [17] and in [6] was “inactive” in each case. Moreover, the Potency result in assay [8], in assay [9], in assay [10], in assay [11], in assay [12] and in assay [13] was “inactive” in each case. Also, the Potency entry in assay [15] and in assay [18] was “inactive” in each case. For the same compound, the compound was called inactive in assay [14].
Regarding `CCCCOC(=O)c1ccc(O)cc1`, the Potency result in assay [1], in assay [2], in assay [3], in [4], in assay [5] and in [16] was “inactive” each time. Besides, the Potency entry in [17], in [6], in [8], in assay [9], in assay [10] and in [11] was “inactive” in each case. Further, the Potency result in assay [12], in [13], in assay [15], in [18] and in assay [20] was “inactive” each time. In addition, the compound was called inactive in assay [7] and in [14].
